Screening data deposited in PubChem BioAssay by National Center for Advancing Translational Sciences (NCATS).
This is a sample that favours compounds with a hit; in the whole collection about 2.4% have one here.
Pol kappa inh-1 – blocks human DNA polymerase kappa activity. Q9UBT6. purified Pol kappa, fluorescent DNA synthesis assay, 10 min. Potency, µM (doses to about 107 µM), without a hit: top-dose activity, negative = inhibition, hits mostly inhibitors. actives 0.53% (n = 400,000); further: potency means the concentration at half of the fitted maximal effect; on the % scale 0 is the no-effect control and ±100 the full control effect
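Here, compound and 10 nM enzyme are combined for 15 min at room temperature; adding 50 nM substrate (final) starts DNA synthesis, tracked by fluorescence at 0 and 10 min against buffer-only wells.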
POLB inh – blocks human DNA polymerase beta activity; P06746; Pol beta primer extension/strand displacement, fluorescence kinetic; Potency, µM (titrated, usually from 114 µM), inactives show at the top dose activity change, negative = inhibition, actives largely listed as inhibitors; actives 1.3% (n = 340,000); further: potency means the concentration at half of the fitted maximal effect; on the % scale 0 is the no-effect control and ±100 the full control effect
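Pol beta (10 nM) was preincubated with compound for 15 min at room temperature. The reaction was then started with 50 nM substrate and read immediately and after a further 10 min at room temperature.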
TDP1 inh – TDP1 (human) enzyme inhibition | recombinant TDP1, AlphaScreen DNA substrate cleavage | Potency, µM (titrated, usually from 130 µM), without a hit: at the top dose activity change, negative = inhibition, hits mostly inhibitors | AID 485290 | actives 0.28% (n = 350,000) | Q9NUW8; further: potency means the concentration at half of the fitted maximal effect; on the % scale 0 is the no-effect control and ±100 the full control effect; nearly all actives have a fitted effect of over 40% in size
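Signal: AlphaScreen proximity between streptavidin donor and anti-FITC acceptor beads on intact substrate. Reaction: Tdp1 1 nM, substrate 15 nM final, 5 min RT after 15 min compound preincubation.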
Pol eta inh-1 – inhibitors of human DNA polymerase eta. recombinant Pol eta, fluorescent DNA replication assay. actives 1.2% (n = 390,000). Potency, µM (top dose mostly 114 µM), for the others: top-dose activity change, negative = inhibition, most hits filed as inhibitors. Q9Y253. AID 588591; further: potency means the concentration at half of the fitted maximal effect; on the % scale 0 is the no-effect control and ±100 the full control effect
Target sequence (Q9Y253 whole entry, looked up): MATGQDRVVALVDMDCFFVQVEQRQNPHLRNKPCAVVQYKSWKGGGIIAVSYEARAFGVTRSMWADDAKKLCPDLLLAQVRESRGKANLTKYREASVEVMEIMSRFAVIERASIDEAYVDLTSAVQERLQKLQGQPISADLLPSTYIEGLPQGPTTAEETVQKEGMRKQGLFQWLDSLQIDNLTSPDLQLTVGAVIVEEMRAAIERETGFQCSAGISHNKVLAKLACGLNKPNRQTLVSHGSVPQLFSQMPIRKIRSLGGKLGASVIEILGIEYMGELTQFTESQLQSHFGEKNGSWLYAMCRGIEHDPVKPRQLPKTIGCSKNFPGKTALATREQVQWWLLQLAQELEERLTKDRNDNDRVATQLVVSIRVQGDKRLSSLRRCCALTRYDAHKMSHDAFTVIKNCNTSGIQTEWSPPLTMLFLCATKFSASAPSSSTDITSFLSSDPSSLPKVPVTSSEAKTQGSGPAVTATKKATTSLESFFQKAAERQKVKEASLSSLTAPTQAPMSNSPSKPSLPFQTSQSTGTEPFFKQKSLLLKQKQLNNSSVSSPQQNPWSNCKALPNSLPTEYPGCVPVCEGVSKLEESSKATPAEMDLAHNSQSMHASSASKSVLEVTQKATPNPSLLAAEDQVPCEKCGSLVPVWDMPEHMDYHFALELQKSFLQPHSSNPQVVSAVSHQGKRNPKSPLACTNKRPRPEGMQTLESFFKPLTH
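Pol eta at 10 nM preincubated with compounds 15 min at room temperature; reaction started with fluorescent substrate (50 nM final) and read kinetically at 0 and 10 min.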
Pol iota inh – blocks human DNA polymerase iota activity; Q9UNA4; Pol iota fluorescent replication assay, 10 min; Potency, µM (doses to about 115 µM), inactives show at the top dose activity, negative = inhibition, usual class: inhibitors; actives 1% (n = 390,000); AID 588590; further: potency means the concentration at half of the fitted maximal effect
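Pol iota at 10 nM preincubated 15 min with compounds at room temperature; reaction started with fluorescent substrate, 50 nM final. Fluorescence read kinetically at 0 and 10 min; buffer-only wells as negative control.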
BAZ2B confirm – confirmation of human BAZ2B bromodomain inhibitors; AlphaScreen BAZ2B / biotin-H3K14Ac peptide displacement; shares compounds with Pol kappa inh-1; Potency, µM, hits mostly inhibitors; actives 100% (n = 25); calls by dose curve
BAZ2B bead ctr – interferes with AlphaScreen signal in BAZ2B counterscreen | AlphaScreen biotin-His6 peptide bead counterscreen, signal decrease | AID 588859 | Potency, µM (top dose mostly 57.1 µM), without a hit: at the top dose activity change, negative = inhibition, most hits filed as inhibitors | shares compounds with Pol kappa inh-1 | 25 tested, under 10 active;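 active means clear concentration-dependent signal drop in the bead assay lacking the target, so a primary-screen artifact; inconclusive means weak, partial or single-dose response; inactive means no response, so a real primary hit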
PGK validate – blocks T. brucei phosphoglycerate kinase | actives 79% (n = 500) | Potency, µM (highest dose often 57.5 µM), without a hit: at the highest dose activity change, negative = inhibition, hits mostly inhibitors | TbPGK coupled GAPDH assay, Kinase-Glo luminescence | shares compounds with Pol kappa inh-1; further: potency means the concentration at half of the fitted maximal effect; on the % scale 0 is the no-effect control and ±100 the full control effect; nearly all actives have a fitted effect of over 65% in size
Pol iota confirm – Human Pol iota inhibitor confirmatory assay | shares compounds with Pol kappa inh-1 | Pol iota primer extension, TAMRA/BHQ fluorescence | Potency, µM, hits mostly inhibitors | actives 77% (n = 1,500); further: potency means the concentration at half of the fitted maximal effect
Pol kappa inh-2 – Pol kappa (human) inhibition, cherry-pick confirmation | Potency, µM, most hits filed as inhibitors | actives 76% (n = 920) | AID 720501 | purified Pol-kappa, fluorescent strand-displacement substrate | shares compounds with Pol eta inh-1; further: potency means the concentration at half of the fitted maximal effect
Pol eta inh-2 – Pol eta (human) inhibition, cherry-pick confirmation. shares compounds with Pol eta inh-1. Pol eta primer extension, TAMRA/BHQ fluorescence, 10 min. Potency, µM, actives largely listed as inhibitors. actives 64% (n = 2,600). AID 720502; further: potency means the concentration at half of the fitted maximal effect
* marks the source's active call; other numbers are inactive results; ? = inconclusive; / = no result shown; [ ] = remark or other dose. Unless noted, the call rests on the fitted dose curve; in most records, active means well fitted curve in the direction sought with a large enough effect; inconclusive means small, poorly fitted or top-dose-only effect, or another doubt; inactive means no such curve, though single readings can be large; an effect the other way counts as inactive or inconclusive.

SMILES	Pol kappa inh-1	POLB inh	TDP1 inh	Pol eta inh-1	Pol iota inh	Pol iota confirm	Pol eta inh-2	others
Cn1cccc1/C=C1\C(=O)NC(=O)N(CCC2=CCCCC2)C1=O	-14%	1%	5%	-7%	?	/	/
O=c1[nH]c(=O)n(Cc2ccco2)c(O)c1/C=N/N1CCCCC1	89µM*	?	-5%	20µM*	?	/	38*	Pol kappa inh-2=24*
Nc1ccc([N+](=O)[O-])cc1[N+](=O)[O-]	/	/	17%	/	/	/	/
COc1ccc(/C=C2/C(=O)N(Cc3ccco3)C(=O)N(C(C)C)C2=O)cc1	20µM*	20µM*	-13%	4.5µM*	7.9µM*	21*	11*	PGK validate=?
Cc1cc(/C=C2\C(=O)NC(=O)N(c3ccc(Br)cc3)C2=O)c(C)n1-c1cc(C(=O)O)cc(C(=O)O)c1	2.8µM*	28µM*	/	2.5µM*	?	21*	12*	PGK validate=?;Pol kappa inh-2=3*
Cc1cc(C)cc(-n2c(C)cc(/C=C3\C(=O)NC(=O)N(C)C3=O)c2C)c1	-13%	1%	0%	?	5%	/	/
N/C(=N\[N+](=O)[O-])N/N=C/c1ccc(O)cc1	0%	9%	0%	-7%	7%	/	/
CC[n+]1c(-c2ccccc2)c2cc(N)ccc2c2ccc(N)cc21	20µM*	/	9%	4.5µM*	40µM*	15*	?	Pol kappa inh-2=9.5*
Cc1cc(/C=C2\C(=O)NC(=O)N(c3ccc(Cl)cc3)C2=O)c(C)n1-c1cccc(C(=O)O)c1	-96%	?	/	20µM*	18µM*	60*	6.7*	Pol kappa inh-2=17*
CC(Cc1ccc(C(C)(C)C)cc1)CN1CC(C)OC(C)C1 (stereo not drawn)	-1%[60.1 µM]	/	15%	/	/	/	/
O=C(O)CCn1cc(C=C2C(=O)NC(=S)NC2=O)c(-c2cc3ccccc3oc2=O)n1	?	-25%	-2%	20µM*	40µM*	67*	30*
O=C1NC(=O)N(CCc2ccc(F)cc2)C(=O)/C1=C/c1ccco1	?	3.2µM*	/	20µM*	13µM*	67*	48*	PGK validate=8.2µM*
CC(=O)Nc1ccc(Cc2nc3ccccc3[nH]2)cc1	-9%	-1%	1%	-3%	55%	/	/
CN1C(=O)/C(=C/c2cccn2-c2ccc3ccccc3c2)C(=O)NC1=S	32µM*	22µM*	11%	4µM*	8.9µM*	/	?
CC1CCCN(c2ccc(C(=O)N3CCC4(CC3)OCCO4)cc2[N+](=O)[O-])C1 (stereo not drawn)	1%	1%	4%	-19%	143%	/	/
CNCC(O)c1ccc(OC(=O)C(C)(C)C)c(OC(=O)C(C)(C)C)c1 (stereo not drawn)	-18%	/	/	-13%	?	/	/
Cc1cc(/C=C2/C(=O)NC(=O)N(Cc3ccco3)C2=O)c(C)n1-c1ccccc1	71µM*	18µM*	3%	35µM*	2.2µM*	/	76*
Cc1ccc(/C=C2\C(=O)NC(=S)N(c3ccc(F)cc3)C2=O)s1	-20%	?	-4%	?	?	/	/
CN1C(=O)C(=Cc2ccc(SC3CCCCC3)o2)C(=O)N(C)C1=O	-27%	22µM*	0%	22µM*	?	/	/	Pol kappa inh-2=?
O=C1NC(=O)N(Cc2ccc(F)cc2)C(=O)/C1=C\c1ccc([N+](=O)[O-])s1	32µM*	?	4%	28µM*	14µM*	42*	17*
COc1ccc(CN2C(=O)NC(=O)/C(=C/c3ccc([N+](=O)[O-])s3)C2=O)cc1	22µM*	22µM*	5%	14µM*	?	24*	5.4*
CCOC(=O)CC(SP(=S)(OC)OC)C(=O)OCC (stereo not drawn)	5%[19.4 µM]	/	-12%	/	/	/	/
C[S@@](=O)CCCCN=C=S	14%[60.1 µM]	/	4%	/	/	/	/
CCOC(=O)C1CCCN(c2ccc([N+](=O)[O-])c3nonc23)C1 (stereo not drawn)	25µM*	14µM*	6%	35µM*	56µM*	38*	76*	Pol kappa inh-2=84*
Cc1o[nH]c(=O)c1CC(N)C(=O)O (stereo not drawn)	2%[60.1 µM]	-3%[57.1 µM]	7%[56.1 µM]	1%[57.1 µM]	-10%[58.9 µM]	/	/
CC(C)CS(=O)(=O)C1=NN2C(=N)/C(=C\c3ccc(OC(=O)c4ccco4)cc3)C(=O)N=C2S1	?	45µM*	/	20µM*	14µM*	75*	24*
O=C1NC(=S)N(c2ccccc2)C(=O)/C1=C/c1ccco1	2.5µM*	10µM*	/	0.79µM*	1.6µM*	0.47*	0.76*	PGK validate=0.33µM*;Pol kappa inh-2=0.67*
Clc1ccc(C(Cl)(Cl)Cl)cc1Cl	/	/	0%	/	/	/	/
O=C1NC(=O)N(Cc2ccc(F)cc2)C(=O)/C1=C\c1ccc(N2CCCC2)cc1	?	35µM*	5%	32µM*	14µM*	67*	60*
C=CCN(CC(=O)c1sc(C(=O)OCC)nc1C)c1cccc(Br)c1	-27%	/	/	-9%	76%	/	/
